Hits are enriched below; roughly 2.3% of the tested compounds scored in any of these assays.
SENP8 block-1: SENP8 protease inhibition; purified SENP8, Z-RLRGG-aminoluciferin cleavage, luminescence; 330,000 compounds, 1.2% hits; inhibition, % at 10 µM; Q96LD8; in the data active means inhibition above about 50%
Target sequence (Q96LD8 whole entry, looked up): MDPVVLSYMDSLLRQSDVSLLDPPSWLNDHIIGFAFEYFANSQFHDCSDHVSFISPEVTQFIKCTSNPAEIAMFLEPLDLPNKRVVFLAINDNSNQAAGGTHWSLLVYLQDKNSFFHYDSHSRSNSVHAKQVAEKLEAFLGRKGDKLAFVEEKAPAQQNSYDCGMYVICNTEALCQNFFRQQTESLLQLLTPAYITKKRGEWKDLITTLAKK
SENP6 block: SENP6 protease inhibition. Q9GZR1. Recombinant SENP6 catalytic domain, aminoluciferin luminescence. inhibition, % at 10 µM. 330,000 compounds, 1.8% hits. AID 2599;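 active means inhibition above about 50% at the single tested dose, limit read from the data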
HSP90 refold inh: blocks HSP90-mediated luciferase refolding in reticulocyte lysate | Rabbit reticulocyte lysate, luciferase refolding luminescence, 3 h | inhibition, % at 5.6 µM | 290,000 compounds, 0.91% hits | AID 1789;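 active means inhibition above the screen-wide mean plus 3 SD, computed separately per campaign, cut at about 16% in these data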;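 further: inhibitors lower the luminescence because luciferase stays unfolded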
LGR2 antag: Drosophila LGR2 receptor signaling inhibition; HEK293 LGR2, CRE-luciferase, bursicon-stimulated, 4 h; inhibition, % at 9.99 µM; 380,000 compounds, 0.35% hits; AID 720647;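 active means drop in luminescence signal, shown as inhibition above about 50% in the replicate tests, limit read from the data, passing the limit was not always enough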;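 further: agonist challenge used bursicon conditioned medium at about half maximal strength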
SENP7 inh: SENP7 protease inhibition | Q9BQF6 | inhibition, % at 5 µM | recombinant SENP7, Z-RLRGG-aminoluciferin luminescence, 40 min | 330,000 compounds, 1.5% hits | AID 434973;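 active means inhibition above about 50% at the single test dose, limit read from the data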
Target sequence (Q9BQF6 706-1050 limits assumed): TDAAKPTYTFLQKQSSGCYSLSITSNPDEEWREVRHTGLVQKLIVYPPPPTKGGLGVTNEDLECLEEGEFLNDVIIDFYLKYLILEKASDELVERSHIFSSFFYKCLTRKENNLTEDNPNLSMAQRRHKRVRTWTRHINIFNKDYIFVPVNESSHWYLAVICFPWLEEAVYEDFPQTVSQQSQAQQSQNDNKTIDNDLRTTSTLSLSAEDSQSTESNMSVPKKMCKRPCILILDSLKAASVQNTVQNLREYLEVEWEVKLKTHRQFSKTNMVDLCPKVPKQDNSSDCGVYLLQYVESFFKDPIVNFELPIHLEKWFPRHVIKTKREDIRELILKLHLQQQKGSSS
SENP8 block-2: SENP8 (human) protease inhibition. 360,000 compounds, 0.64% hits. Q96LD8. inhibition, % at 20 µM. recombinant SENP8, Nedd8 substrate fluorescence; in the data active means inhibition mostly above about 40%, no sharp cut-off; inactive means mostly below about 27%
SENP8 inh conf: confirmation of human SENP8 protease inhibitors; shares compounds with SENP8 block-2; purified SENP8, Nedd8-AMC/pro-Nedd8 cleavage fluorescence, 30 min; inhibition, % at 25 µM; 1,400 compounds, 15% hits; AID 624319; in the data active means inhibition mostly above about 39%, no sharp cut-off; inactive means mostly below about 34%
Each line names hits and unclear results; the compound was inactive in the other large screens (follow-up assays come after a bar, where shown).

Cn1cnc(S(=O)(=O)N[C@H]2C=C[C@@H](CC(=O)N3CCN(c4ccccc4)CC3)O[C@H]2CO)c1	none (no result: SENP8 block-1, SENP6 block, HSP90 refold inh, SENP7 inh, SENP8 block-2)
C[C@@H]1CN([C@H](C)CO)S(=O)(=O)c2ccc(C#Cc3cccc(F)c3)cc2O[C@@H]1CN(C)C(=O)NC1CCCCC1	none (no result: SENP8 block-1, SENP6 block, HSP90 refold inh, SENP7 inh, SENP8 block-2)
CCCn1c(=C(C#N)C#N)s/c(=C2\C=Cc3ccccc3N2CC)c1=O	SENP8 block-2 52 (no result: SENP8 block-1, SENP6 block, LGR2 antag, SENP7 inh) | SENP8 inh conf inactive
COc1ccc(-c2ccc3c(c2)O[C@H](CN(C)Cc2ccccc2C(=O)O)[C@H](C)CN([C@H](C)CO)S3(=O)=O)cc1	none (no result: SENP8 block-1, SENP6 block, HSP90 refold inh, SENP7 inh, SENP8 block-2)
CN1CCN(C2=C(Cl)C(=O)N(C3CCCCC3)C2=O)CC1	SENP8 block-2 41 (no result: LGR2 antag) | SENP8 inh conf inactive
COC(=O)CCCC1=CC2=C(c3ccccc3)C(=O)C(C)(OC(=O)C3CCCC3)C(=O)C2=CN1CCCCO (stereo not drawn)	SENP8 block-2 48 (no result: HSP90 refold inh) | SENP8 inh conf 66
CC1(C)CC(=O)C(C=Nc2ccc3[nH]ncc3c2)=C(O)C1	none
C[C@@H]1CN([C@@H](C)CO)C(=O)Cc2cc(NC(=O)Cc3cn(C)c4ccccc34)ccc2O[C@H]1CN(C)Cc1ccc(-c2ccccc2)cc1	none (no result: SENP8 block-1, SENP6 block, HSP90 refold inh, SENP7 inh, SENP8 block-2)
CCCN(C)C[C@H]1OCCCC[C@H](C)Oc2ccc(NC(=O)Nc3cccc4ccccc34)cc2C(=O)N([C@@H](C)CO)C[C@H]1C	none (no result: SENP8 block-1, SENP6 block, HSP90 refold inh, SENP7 inh, SENP8 block-2)
O=C1CCC(C(=O)O)N1 (stereo not drawn)	SENP8 block-2 52 | SENP8 inh conf inactive
C[C@H](NC(=O)C[C@H]1C[C@@H]2c3cc(NS(C)(=O)=O)ccc3O[C@@H]2[C@@H](CO)O1)c1ccccc1	none (no result: SENP8 block-1, SENP6 block, HSP90 refold inh, SENP7 inh, SENP8 block-2)
Cc1cc(N2C(=O)Cc3ccccc3C2=O)ccc1C(C)C	SENP8 block-2 77.8 | SENP8 inh conf inactive
C[C@@H]1CN([C@@H](C)CO)C(=O)Cc2cc(NC(=O)Nc3ccc4c(c3)OCO4)ccc2O[C@@H]1CN(C)Cc1ccccc1	none (no result: SENP8 block-1, SENP6 block, HSP90 refold inh, SENP7 inh, SENP8 block-2)
C=CCN1C=C/C(=C\C=C(C#N)C#N)c2ccccc21	none
O=C(NC(=S)N1CCN(C/C=C/c2ccccc2)CC1)c1c(F)cccc1F	SENP8 block-2 43 (no result: LGR2 antag) | SENP8 inh conf inactive
NCC[C@@H]1CC[C@H](NC(=O)C2CC2)[C@H](CO)O1	none (no result: SENP8 block-1, SENP6 block, HSP90 refold inh, SENP7 inh, SENP8 block-2)
CN(C)c1ccc(N2CN=C3SCC(=O)N3C2)cc1	SENP8 block-2 52 (no result: LGR2 antag) | SENP8 inh conf inactive
C[C@H](CO)N1C[C@H](C)[C@H](CN(C)Cc2ccc(Oc3ccccc3)cc2)Oc2ccc(NS(C)(=O)=O)cc2CC1=O	none (no result: SENP8 block-1, SENP6 block, HSP90 refold inh, SENP7 inh, SENP8 block-2)
Cc1cccnc1NC(=O)c1sc2ccccc2c1Cl	none
Cc1cc(C(=O)N/N=C/c2cccnc2)c(C)o1	SENP8 block-2 41.0 (no result: LGR2 antag) | SENP8 inh conf inactive
COc1ccc(NC(=O)Nc2ccc3c(c2)C(=O)N([C@@H](C)CO)C[C@H](C)[C@@H](CN(C)C(=O)NC2CCCCC2)OCCCC[C@H](C)O3)cc1	none (no result: SENP8 block-1, SENP6 block, HSP90 refold inh, SENP7 inh, SENP8 block-2)
COc1ccccc1NS(=O)(=O)c1ccc(N/N=C/c2c(C)nn(-c3ccccc3)c2N2CCCC2)c([N+](=O)[O-])c1	SENP8 block-2 45 | SENP8 inh conf inactive
O=C(c1cc(-c2ccccc2Cl)on1)N1CCN(C(=O)c2ccco2)CC1	SENP8 block-2 42.6 | SENP8 inh conf inactive
COc1ccc(Cc2cc(NCc3ccccc3)c3ncn(C(C)C)c3c2)cc1	none (no result: HSP90 refold inh)
O=C(CSc1ccc(Br)cc1)Nc1ccccc1Oc1ccccc1	SENP8 block-2 50 | SENP8 inh conf inactive
CO[C@H]1CN(C)C(=O)c2ccc(NC(C)=O)cc2OC[C@H](C)N(C(=O)c2ccccc2F)C[C@H]1C	none (no result: SENP8 block-1, SENP6 block, HSP90 refold inh, SENP7 inh, SENP8 block-2)
O=C(O)CSc1cc(NS(=O)(=O)c2cccc([N+](=O)[O-])c2)c2ccccc2c1O	LGR2 antag inconclusive (no result: SENP8 block-1, SENP6 block, SENP7 inh)
CCOc1cc(C(c2c(C)[nH][nH]c2=O)c2c(C)[nH][nH]c2=O)ccc1OS(=O)(=O)c1ccccc1	SENP8 block-2 44 | SENP8 inh conf 47
Cc1nn(CC#N)c(=O)n1-c1ccc(C(C)C)cc1	SENP8 block-2 40.6 | SENP8 inh conf inactive
CC(=O)COc1ccc2cc(-c3ccccc3)c(=O)oc2c1	none
COc1c(OC)c(O)c2c(=O)c(O)c(-c3ccccc3)oc2c1OC	SENP8 block-2 42 (no result: LGR2 antag) | SENP8 inh conf inactive
CO[C@@H]1CN(C)C(=O)c2ccc(NC(=O)NC3CCCCC3)cc2OC[C@@H](C)N(C(=O)NC2CCCCC2)C[C@H]1C	none (no result: SENP8 block-1, SENP6 block, HSP90 refold inh, SENP7 inh, SENP8 block-2)
Cc1cc(=O)n2[nH]c(-c3ccccc3)cc2n1	none (no result: LGR2 antag)
Cc1ccc(NC(=O)CCC(=O)N/N=C/c2ccc([N+](=O)[O-])o2)cc1C	SENP8 block-2 62.8 | SENP8 inh conf inactive
O=C(C[C@@H]1CC[C@H]2[C@@H](COC[C@@H](O)CN2Cc2cc(F)cc(F)c2)O1)NC1CCCC1	none (no result: SENP8 block-1, SENP6 block, HSP90 refold inh, SENP7 inh, SENP8 block-2)
COC/C=C/C1=CC2=CC(=O)C(C)(OC(=O)c3cnc4ccccc4n3)C(=O)C2=CN1Cc1ccccc1 (stereo not drawn)	SENP8 block-2 45.0 (no result: HSP90 refold inh, LGR2 antag) | SENP8 inh conf inactive

High-throughput results: PubChem, several laboratories
